Reference: PubChem BioAssay (NCATS)
Inconclusive results are not listed. Entries that show only a call come without a potency. The source made the active and inactive calls. Unless noted, calls follow the shape of the dose curve; as a rule, active = well fitted curve in the direction sought with a large enough effect; inconclusive = small, poorly fitted or top-dose-only effect, or another doubt; inactive = no such curve, though single readings can be large; an effect the other way counts as inactive or inconclusive.

What was measured:
[1] = qHTS for differential inhibitors of proliferation of Plasmodium falciparum line D10 (AID 1877); settings: series mostly up to 28.7 µM;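 also: parasites grown with compound for 72 h before DNA staining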
[2] = target: Ferritin light chain (Equus caballus) (UniProt P02791); assay: qHTS Validation Assay for Identification of Novel General Anesthetics (AID 2323); settings: horse apoferritin, anesthetic-site fluorescent probe displacement; series mostly up to 76.9 µM
Ferritin light chain (Equus caballus), sequence (P02791 2-175 limits assumed): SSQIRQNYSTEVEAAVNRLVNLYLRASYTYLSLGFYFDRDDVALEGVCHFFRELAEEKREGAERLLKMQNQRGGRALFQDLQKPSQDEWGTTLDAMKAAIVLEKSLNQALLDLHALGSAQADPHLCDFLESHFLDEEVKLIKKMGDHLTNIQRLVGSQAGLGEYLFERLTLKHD
In short: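 Apoferritin from horse spleen (10 uM) was mixed with 1-aminoanthracene at 50% saturation in PBS, then compounds were added. After 10 min at room temperature, fluorescence was read (ex 380 nm, em 535 nm) and normalized to free-probe and complex controls.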

[3] = target: Voltage-gated inwardly rectifying potassium channel KCNH2 (Homo sapiens) (UniProt Q12809); assay: qHTS Assay for Small Molecule Inhibitors of the Human hERG Channel Activity (AID 588834); settings: U2OS BacMam hERG, FluxOR thallium flux fluorescence; series mostly up to 46.1 µM;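 also: top concentration of the series differs between compounds; lower thallium flux fluorescence means stronger hERG block; nearly all actives have a fitted effect of over 50% in size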
Voltage-gated inwardly rectifying potassium channel KCNH2 (Homo sapiens), sequence (Q12809 whole entry, looked up): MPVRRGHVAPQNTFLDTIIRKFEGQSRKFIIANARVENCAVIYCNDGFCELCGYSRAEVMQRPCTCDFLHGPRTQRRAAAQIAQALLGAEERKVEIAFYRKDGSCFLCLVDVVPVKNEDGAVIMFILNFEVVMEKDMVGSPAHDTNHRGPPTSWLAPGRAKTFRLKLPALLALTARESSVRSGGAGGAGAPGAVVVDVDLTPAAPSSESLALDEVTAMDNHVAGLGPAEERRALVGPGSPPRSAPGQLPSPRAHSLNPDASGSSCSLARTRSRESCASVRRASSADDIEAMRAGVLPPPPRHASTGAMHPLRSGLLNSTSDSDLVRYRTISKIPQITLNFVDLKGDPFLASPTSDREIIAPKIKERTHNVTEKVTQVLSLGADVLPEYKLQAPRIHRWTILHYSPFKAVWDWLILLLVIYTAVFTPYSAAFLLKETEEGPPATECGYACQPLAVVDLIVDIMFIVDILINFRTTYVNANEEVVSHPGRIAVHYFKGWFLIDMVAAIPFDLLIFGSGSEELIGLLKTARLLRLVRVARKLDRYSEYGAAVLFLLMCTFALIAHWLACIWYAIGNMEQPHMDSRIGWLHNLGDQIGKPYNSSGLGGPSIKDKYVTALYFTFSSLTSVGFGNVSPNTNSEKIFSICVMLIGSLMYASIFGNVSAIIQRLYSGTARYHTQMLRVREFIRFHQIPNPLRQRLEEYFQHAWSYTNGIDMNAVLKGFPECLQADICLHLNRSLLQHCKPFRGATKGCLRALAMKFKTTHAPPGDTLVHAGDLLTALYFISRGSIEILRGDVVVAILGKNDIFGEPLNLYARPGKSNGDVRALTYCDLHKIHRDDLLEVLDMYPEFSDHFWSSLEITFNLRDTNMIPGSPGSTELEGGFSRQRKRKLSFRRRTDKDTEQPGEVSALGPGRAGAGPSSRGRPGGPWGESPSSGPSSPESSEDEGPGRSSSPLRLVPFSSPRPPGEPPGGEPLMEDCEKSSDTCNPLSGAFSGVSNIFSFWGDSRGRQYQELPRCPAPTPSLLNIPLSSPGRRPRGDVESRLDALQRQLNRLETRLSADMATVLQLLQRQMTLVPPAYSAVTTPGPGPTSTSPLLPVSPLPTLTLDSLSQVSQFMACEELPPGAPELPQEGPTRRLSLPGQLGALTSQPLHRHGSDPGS
In short: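 Measured: FluxOR fluorescence after thallium stimulation in U2OS cells transduced with hERG by baculovirus. Compounds pre-incubated around 10 min; medium Opti-MEM with 2% FCS. AC50 from Hill equation.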

[4] = qHTS Assay for Identification of Small Molecule Antagonists for Thrombopoietin (TPO) Signaling Pathway (AID 918); settings: TPO-dependent cell signaling reporter, antagonist mode; also: potency is read from the fitted curve at half-maximal effect; nearly all actives have a fitted effect of over 60% in size
In short: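 Murine Ba/F3 cells stably expressing human TPO receptor and a Glycoprotein IIb promoter–luciferase reporter were IL-3-starved overnight, treated with compounds plus TPO (26 pM final, its EC50) for 24 hrs at 37 C, then read by luminescence.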

[5] = target: Cytochrome P450 2D6 (Homo sapiens) (UniProt P10635); assay: Cytochrome P450 family 2 subfamily D member 6 (CYP2D6) small molecule antagonists: luciferase biochemical (cell-free) qHTS assay (AID 1645840; active = well fitted curve in the direction sought with a large enough effect in the repeat runs; an effect the other way counts as inactive or inconclusive; also: nearly all actives have a fitted effect of over 55% in size); settings: P450-Glo CYP2D6 enzyme, luciferin luminescence, 1 h; series mostly up to 57.4 µM
Cytochrome P450 2D6 (Homo sapiens), sequence (P10635 whole entry, looked up): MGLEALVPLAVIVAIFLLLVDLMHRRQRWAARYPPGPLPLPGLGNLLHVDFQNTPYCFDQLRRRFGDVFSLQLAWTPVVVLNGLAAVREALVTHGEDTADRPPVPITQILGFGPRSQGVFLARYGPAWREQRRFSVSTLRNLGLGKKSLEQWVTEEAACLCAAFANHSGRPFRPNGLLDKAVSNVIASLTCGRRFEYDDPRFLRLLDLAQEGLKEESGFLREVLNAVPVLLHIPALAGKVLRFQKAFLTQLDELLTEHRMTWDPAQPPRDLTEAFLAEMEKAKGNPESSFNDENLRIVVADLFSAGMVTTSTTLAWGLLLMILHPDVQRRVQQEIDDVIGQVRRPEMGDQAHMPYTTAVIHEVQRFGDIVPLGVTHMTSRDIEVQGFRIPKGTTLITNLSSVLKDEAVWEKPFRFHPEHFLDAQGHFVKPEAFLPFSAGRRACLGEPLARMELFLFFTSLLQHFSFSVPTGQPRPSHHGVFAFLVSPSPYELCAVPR
In short: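 P450-Glo luminescent screen: recombinant CYP2D6 enzyme–proluciferin substrate mix preincubated with compound 10 min at room temperature, then NADPH regeneration added for 1 h at room temperature. Detection reagent added for 20 min; luciferin light read as relative luminescence units.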

[6] = target: Cytochrome P450 2C9 (Homo sapiens) (UniProt P11712); assay: Cytochrome P450 family 2 subfamily C member 9 (CYP2C9) small molecule antagonists: luciferase biochemical (cell-free) qHTS assay (AID 1645842; active = well fitted curve in the direction sought with a large enough effect in the repeat runs; an effect the other way counts as inactive or inconclusive; also: nearly all actives have a fitted effect of over 55% in size); settings: P450-Glo CYP2C9 enzyme assay, luciferin luminescence; series mostly up to 57.4 µM
Cytochrome P450 2C9 (Homo sapiens), sequence (P11712 whole entry, looked up): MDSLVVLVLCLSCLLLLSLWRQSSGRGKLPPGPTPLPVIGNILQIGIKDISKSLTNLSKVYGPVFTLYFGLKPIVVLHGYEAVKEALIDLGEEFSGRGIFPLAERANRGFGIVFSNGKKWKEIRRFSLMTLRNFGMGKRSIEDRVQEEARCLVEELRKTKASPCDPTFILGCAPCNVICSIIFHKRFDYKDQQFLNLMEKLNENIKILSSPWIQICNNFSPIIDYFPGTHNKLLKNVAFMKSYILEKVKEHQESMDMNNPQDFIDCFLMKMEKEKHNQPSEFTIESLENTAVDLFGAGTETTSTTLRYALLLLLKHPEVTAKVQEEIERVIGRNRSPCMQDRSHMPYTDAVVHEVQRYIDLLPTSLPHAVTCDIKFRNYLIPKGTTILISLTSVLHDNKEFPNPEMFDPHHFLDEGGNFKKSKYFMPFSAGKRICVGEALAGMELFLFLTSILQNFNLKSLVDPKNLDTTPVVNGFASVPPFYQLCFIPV
In short: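 Luminescence, after 20 min with luciferin detection reagent, reflected CYP2C9 turnover during a 1 h NADPH-driven reaction at 37C. Enzyme-substrate mix contained 0.4% bovine serum albumin and was preincubated with compound 10 min at room temperature.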

For COc1ccccc1NC(=O)Nc1nc(-c2cccnc2)nc2ccccc12, the Potency [1] was “inactive”, the outcome [2] was “inactive” and the Potency [3] was “inactive”.
In the case of CC(C)(C)c1ccc(S(=O)(=O)/C=C\C#N)cc1, the Potency [4] is reported as 794 nM (active).
In the case of C[C@@H](C(=O)O)c1ccc(-c2ccccc2)c(F)c1, the Potency [5] is reported as “inactive” and the Potency [6] is reported as “inactive”.
